Test results from PubChem BioAssay AID463212 (Sanford-Burnham Center for Chemical Genomics, 2010).
Where “and” joins values, the source holds several entries; their conditions need not be identical. Identical values can stand only once. The campaign covered roughly 330,000 compounds. About 4,400 (1.3%) were called active. The sample as a whole holds a higher share of actives than the screen did. A number with no mark means an inactive call.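 Rule for the calls: active = growth inhibition of the mutant yeast at or above 50%; inactive = the rest.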

Assay: growth inhibitors of tim23-1 mutant yeast, primary screen, luminescence, uHTS (AID 463212);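 note: temperature-sensitive mutant grown at 25 °C; plate controls were DMSO-treated mutant yeast for no effect and medium wells lacking yeast for full effect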
Settings: S. cerevisiae tim23-1 growth, BacTiter-Glo luminescence, 24 h; at 20 µM; active compounds read high

Compound | inhibition
Cc1cccc(N(C)C(=O)c2cc(S(=O)(=O)N3CCCCC3)c[nH]2)c1 | 23.4%
C=CCn1c(P(C)(=O)O)nc2ccccc21 | 5.79% and -9.61%
CC1CCN(C(=S)c2ccc(-c3ccc(Cl)cc3Cl)o2)CC1 | 17.6%
O=C(Nc1ccccc1F)c1ccc(S(=O)(=O)N2CCCCCC2)cc1 | 34.9%
COC(=O)c1c(NC(=O)CSc2nncs2)sc2c1CCCCC2 | 52.6% (active)
O=C(COC(=O)c1ccc(O)cc1O)c1ccc2c(c1)OCCO2 | 59% (active)
Cc1oc2c(c1C(=O)N1CCOCC1)C(=O)c1ccccc1C2=O | 69% (active)
O=C(N/N=C/c1cc2c(cc1Br)OCO2)C1COc2ccccc2O1 (configuration not stated) | 22.2%
CCn1cc(C(=O)NC2CCCCCC2)c(=O)c2cc(S(=O)(=O)N3CCCCC3)ccc21 | 12.1%
CCOc1ccccc1Oc1cn[nH]c1-c1ccc(OC)cc1O | -69.3%
CCc1nnc(NS(=O)(=O)c2ccc(NC(=S)NC(=O)c3cccs3)cc2)s1 | 18.7%
O=C(CN1CCOCC1)N/N=C/c1ccc(-c2ccc(Br)cc2)o1 | 1.87%
Cc1occc1C(=O)N/N=C/c1ccc(-c2cccc([N+](=O)[O-])c2)o1 | 26%
C/C(=N\N(C)C)c1ccc(OCCOc2ccc([N+](=O)[O-])cc2)cc1 | 20.4%
Cc1ccc2nc(/C(C#N)=C\c3ccc(OC(=O)c4cccs4)cc3)[nH]c2c1 | -4.69%
CCCCCNC(=O)C1c2ccccc2Oc2ccccc21 | 18.6%
CCOC(=O)c1c(NC(=O)CCl)sc(C(=O)N(CC)CC)c1C | 5.96%
CCc1ccc(OCC(=O)N(Cc2ccccc2)C2CCS(=O)(=O)C2)cc1 (configuration not stated) | 9.11%
Cc1cc(C)nc(S/C=C/C(=O)c2ccccc2)n1 | 83.3% (active)
COc1ccc(/C=C2/C(=O)N(c3ccccc3)N=C2C)c(OC)c1 | 52.9% (active)
O=C(NCc1ccc2c(c1)OCO2)C1CCCN(S(=O)(=O)c2cccs2)C1 (configuration not stated) | 7.36%
COc1ccc(CN2CCCCC2C)cc1OC (configuration not stated) | 10.1%
O=C(COC(=O)c1ccccc1)c1ccc2c(c1)OCCO2 | 16.5%
COc1ccc(NC(=O)/C(Cl)=C(/Cl)S(=O)Cc2ccc(C)cc2)cn1 (configuration not stated) | 67% (active)
O=C(NCc1ccc2c(c1)OCO2)c1sccc1Br | 11%

Compound | inhibition
Cc1ccc(N2C(=O)CC(Sc3ncn[nH]3)C2=O)cc1 (configuration not stated) | -0.146%
COc1ccc(S(=O)(=O)N2CCOCC2)cc1NC(=O)Cc1c(F)cccc1Cl | 5.42%
COc1ccc(CNS(=O)(=O)c2cc3c4c(c2)CCN4C(=O)CC3)cc1 | 9.82%
CCOCCOCCC(C(=O)O)P(=O)(c1ccccc1)c1ccccc1 (configuration not stated) | 20.6%
Cc1cccc(OP(=O)(Nc2c(C)n(C)n(-c3ccccc3)c2=O)Oc2cccc(C)c2)c1 | 20.4%
Cc1cc(C)cc(NC(=O)C2CCCN2S(=O)(=O)c2cccc3cccnc23)c1 (configuration not stated) | 47.9%
O=C(Nc1ccc(Br)cn1)c1ccc([N+](=O)[O-])o1 | 43.4%
CN(C)c1ccc(N/C=C/C(=O)C(F)(F)F)cc1 | 6.08%
CCOC(=O)/C=C/C(=O)OCC(=O)NC(c1ccccc1)c1ccccc1 | 40.9%
COc1ccc(Oc2coc3cc(OC(=O)c4cncc(Br)c4)ccc3c2=O)cc1 | -12.3%
O=C(COc1ccc(Cl)cc1Cl)N/N=C/c1ccccn1 | 39%
CC(C)CNC(=O)COC(=O)c1ccccc1OCC(=O)Nc1ccc(Br)cc1 | -11.3%
O=C(NC(=S)NC1CCCCC1)c1ccc(Cl)cc1 | 67.3% (active)
Cc1cc(N)n2nc(-c3ccc(C(C)(C)C)cc3)cc2n1 | 72.3% (active)
CN(C)Cc1ccccc1C1(O)c2ccccc2CSc2ccccc21 (configuration not stated) | 34.6%
CCCC(=O)N1CCN(c2nnc(-c3ccc(C)cc3)c3ccccc23)CC1 | 50.5% (active)
Cc1ccc(CNC(=O)c2cccnc2Cl)cc1 | -14.6%
CCOC(=O)N1CCN(CC(=O)n2c(C)c(C)c3ccccc32)CC1 | 30.5%
Cc1nn(C)c(C)c1CN(C(=O)CCc1nnc(Cc2c[nH]c3ccccc23)o1)C(C)C | 20.5%
Cn1nnc2cc(C(=O)NCCC3=CCCCC3)ccc21 | -1.3%
CN(c1ccc(OCC(=O)O)cc1)S(=O)(=O)c1ccc2ccccc2c1 | 3.8%
Cc1noc(C)c1-c1ccc2ncnc(NC(C)c3ccco3)c2c1 (configuration not stated) | 5.06%
Cc1cc(OC(=O)c2c(Cl)cccc2Cl)nc(C)n1 | 23.1%
CCCCn1c(O)c(N=NC(=O)Cn2c(C(F)(F)F)nc3ccccc32)c2ccccc21 | -27.6%
CCNC(=O)NC(=O)C(C)OC(=O)c1cc(S(=O)(=O)N2CCCCCC2)ccc1OC (configuration not stated) | 19.4%

Compound | inhibition
Cc1ccccc1C1=N/C(=C/c2cccnc2)C(=O)O1 | 51.8% (active)
CCOc1ccccc1/C=c1\sc2nc(-c3ccco3)nn2c1=O | 52.2% (active)
O=C(Nc1nn(Cc2ccccc2F)cc1Br)c1cccs1 | 17.3%
COc1cc(OC)c2c(-c3cccc(-c4cccc(N)c4)c3)cc(=O)oc2c1 | 35.7%
O=C1NC(Nc2nc3ccccc3s2)(C(F)(F)F)C(=O)N1C1CCCCC1 (configuration not stated) | 58.9% (active)
C=CCn1c(Cn2nnc3ccccc32)nnc1SCC(=O)N/N=C/c1cc(Br)cc(OC)c1O | 7.67%
CCOc1ccccc1NC(=O)Cn1nnc(C(=O)NCc2cccs2)c1N | 0.467%
COc1ccc(-n2c(SCC(=O)Nc3ccc4c(c3)OCO4)nnc2C(C)N2CCCCC2)cc1 (configuration not stated) | 0.001%
CSc1nccc(NC(=O)c2ccc(C(C)(C)C)cc2)n1 | 42.9%
CCNC(=O)c1cnn(-c2ccccc2)c1-c1ccccc1 | 0.114%
CSCCC(NC(=O)COc1ccccc1)C(=O)N(C)CC(=O)Nc1ccc(C)cc1 (configuration not stated) | 8.43%
N/C(=N\OC(=O)CCc1ccccc1)c1cccnc1 | 18.1%
CC1CCN(Cc2nc3c(c(=O)n(C)c(=O)n3C)n2CCc2ccccc2)CC1 | 5.06%
CC(C)[C@H](NC(=O)OCc1ccccc1)C(=O)OCc1ccccc1 | 16%
CCc1ccc(S(=O)(=O)NCC(O)COc2ccc(OC)cc2)cc1 (configuration not stated) | 13.2%
CCOc1cc(NC(=O)Nc2ccccc2)c(OCC)cc1NC(=O)CC | 7.41%
COc1ccc(C(=O)Nc2ccccc2C(=O)N/N=C/c2ccccc2OC)cc1 | 78.3% (active)
Cn1nc(C(F)(F)F)c(-c2ccc(F)cc2)c1NC(=O)CSCC(=O)O | -1.38%
CCOC(=O)c1c(NC(=O)c2ccc(S(=O)(=O)N(C)CC3CCCO3)cc2)sc2c1CC(C)(C)NC2(C)C (configuration not stated) | 24%
O=C(c1cc(-c2ccc(O)cc2)on1)N1CCCc2ccccc21 | 54.2% (active)
COc1ccc(N(CC(=O)Nc2ccc(C)cc2C)S(=O)(=O)c2ccccc2[N+](=O)[O-])c(OC)c1 | 19.7%
Oc1ccc(/C=N/Nc2ccc(C(F)(F)F)cn2)cc1O | 16.3%
CCOC(=O)Cc1ncccc1C(=O)Nc1ccc(OC)cc1 | -4.31%
Cc1sc2ncnc(Sc3nc4ccccc4s3)c2c1C | 14.7%
Cc1cc(=O)cc(C)n1-c1ccc(Cl)c(Cl)c1 | 1.14%

Compound | inhibition
CCCc1[nH]nc2c1C(c1ccc(OC(=O)c3ccco3)cc1)C(C#N)=C(N)O2 (configuration not stated) | -11.4%
Cc1ccc(NS(=O)(=O)c2cn(C)c(=O)n(C)c2=O)c(C)c1 | 11%
O=[N+]([O-])c1ccc2c(c1)Nc1nc3ccccc3nc1N2 | 59.9% (active)
COCCNC(=O)COc1ccc(N(C)S(=O)(=O)c2ccc3ccccc3c2)cc1 | 19.5%
Cc1ccc2nc(SCC(=O)N3CC(C)OC(C)C3)nc(=O)n2c1 (configuration not stated) | 10.2%
Cc1csc(NC(=S)Nc2cccc(Cl)c2)n1 | 48.7%
CCc1ccccc1NC(=O)CN(c1ccc(OC)cc1OC)S(=O)(=O)c1ccccc1[N+](=O)[O-] | 50.4% (active)
Cc1cccc(C)c1NC(=O)C(Cl)C(=O)c1ccccc1 (configuration not stated) | 80.7% (active)
Cc1nn(Cc2ccc(F)cc2)c(C)c1NC(=O)c1cccnc1Cl | 9.85%
O=C(Nc1ccc2oc(-c3ccccc3F)nc2c1)c1ccco1 | 57.8% (active)
CC1Cn2c(nnc2-c2cccs2)S1 (configuration not stated) | 3.29%
COc1cc(Br)cc(/C=N/c2ncn[nH]2)c1O | 72.2% (active)
O=C(CCS(=O)(=O)Cc1ccccc1F)NCCCN1CCCCC1 | -8.7%
Cc1cccc(N2C(=O)SC(SC(=Nc3ccccc3)Nc3ccccc3)C2=O)c1 (configuration not stated) | 49.6%
COc1ccc2nc(NC(=O)[C@@H]3CCCN3C(=O)c3cccs3)sc2c1 | 25.9%
CCC(=O)N1CCC(C(N)=O)(N2CCCCC2)CC1 | -3.89%
CCC(=O)Nc1ccc(C(=O)CSc2nnc(CNc3ccc(Cl)cc3)o2)cc1OC | -7.17%
O=C(NCc1ccc2c(c1)OCO2)c1c(O)nc2sccn2c1=O | 68.2% (active)
Cc1nn(CC(=O)N2CCCCC2)c(=O)c2nn(-c3ccccc3)c(C)c12 | 5.69%
CCOc1ccc(CCNC(=O)CCc2nnc3ccc(N4CCCC4)nn23)cc1OCC | 10.2%
COc1cc(NS(=O)(=O)c2ccc(NC(=O)c3ccc(S(=O)(=O)N4CCCCC4)cc3)cc2)ncn1 | 3.91%
N/C(=N\OC(=O)c1cc(-c2ccccc2)nc2ccccc12)c1ccncc1 | 79.2% (active)
